CHX counter = affects cycloheximide protein synthesis inhibition readout, counter-screen; 300,000 tested, 12% active; cell reporter, cycloheximide protein synthesis inhibition counterscreen; AID 2314; max response, %; in the data active = max response mostly above about 13%, no sharp cut-off; inactive = mostly below about 14%; note: read at 38.3 µM for the half of the compounds with a filed dose; 0% is about no effect
Sm TGR block = inhibitors of Schistosoma mansoni thioredoxin glutathione reductase; Q962Y6; purified TGR, DTNB reduction, TNB absorbance 405 nm; Potency, µM (doses to about 114 µM), for inactives: at the top dose activity change, negative = inhibition, usual class: inhibitors; 360,000 tested, 3% active; AID 485364; note: potency is the fitted concentration of half-maximal effect; % is set by controls: 0 for no effect and ±100 for the full control effect; nearly all actives have a fitted effect of over 60% in size
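TGR 20 nM + NADPH 100 uM (dispensed conc.), cpd preinc 15 min RT; start with NADPH (500 uM addition) then DTNB (15 mM addition). Kinetic TNB absorbance, 405 nm filter. Four-parameter Hill fit across titration.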
LmPK inh = LmPK (Leishmania mexicana) enzyme inhibition; Potency, µM (series often up to 57.5 µM), without a hit: at the highest dose activity change, negative = inhibition, usual class: inhibitors; purified LmPK, Kinase-Glo ATP luminescence, 1 h; Q27686; 290,000 tested, 0.37% active; note: potency is the fitted concentration of half-maximal effect; % is set by controls: 0 for no effect and ±100 for the full control effect
Target sequence (Q27686 whole entry, looked up): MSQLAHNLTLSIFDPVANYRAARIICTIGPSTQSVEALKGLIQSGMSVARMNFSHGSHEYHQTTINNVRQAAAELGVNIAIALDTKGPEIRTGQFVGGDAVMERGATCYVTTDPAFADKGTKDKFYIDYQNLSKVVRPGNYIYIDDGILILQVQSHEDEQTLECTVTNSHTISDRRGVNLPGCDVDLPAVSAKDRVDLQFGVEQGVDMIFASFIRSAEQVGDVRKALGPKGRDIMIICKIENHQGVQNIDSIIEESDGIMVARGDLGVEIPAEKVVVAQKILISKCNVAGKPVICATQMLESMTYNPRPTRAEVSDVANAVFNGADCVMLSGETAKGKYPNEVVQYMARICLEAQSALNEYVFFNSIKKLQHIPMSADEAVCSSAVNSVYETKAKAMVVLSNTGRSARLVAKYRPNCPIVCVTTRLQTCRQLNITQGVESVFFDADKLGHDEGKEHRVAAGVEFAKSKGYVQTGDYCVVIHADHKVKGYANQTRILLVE
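In 50 mM imidazole pH 7.2 with 7 mM MgCl2, LmPK (0.1 nM) turned over PEP (0.5 mM) and ADP (0.1 mM) for 1 h at room temperature. Luciferase read-out of ATP.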
FBPA Giardia inh = inhibitors of Giardia lamblia fructose-1,6-bisphosphate aldolase; Potency, µM (top dose mostly 59.6 µM), inactives show top-dose activity, negative = inhibition, most hits filed as inhibitors; 290,000 tested, 0.71% active; A8B2U2; purified Giardia FBPA; note: potency is the fitted concentration of half-maximal effect; % is set by controls: 0 for no effect and ±100 for the full control effect; nearly all actives have a fitted effect of over 55% in size
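40 nM FBPA preincubated 10 min at RT with compound (up to 57.5 uM final), then substrate plus GAPDH/TPI/NAD/arsenate coupling and diaphorase/resazurin added. Fluorescence read after 20 min at RT, 525/598 nm.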
Shiga toxin inh = blocks Shiga toxin action in Vero cells. Vero cells, Shiga toxin protein synthesis inhibition reporter. inhibition, % at 38.7 µM. 290,000 tested, 9.2% active; in the data active = inhibition mostly above about 28%, no sharp cut-off; inactive = mostly below about 43%; note: 0% is about no effect
TbPYK inhibitor = inhibitors of Trypanosoma brucei pyruvate kinase. Q57TT1. TbPYK enzyme, Kinase-Glo Plus ATP luminescence, 45 min. Potency, µM (top dose mostly 76.8 µM), without a hit: at the top dose activity, negative = inhibition, usual class: inhibitors. 410,000 tested, 0.12% active; note: potency is the fitted concentration of half-maximal effect; % is set by controls: 0 for no effect and ±100 for the full control effect; nearly all actives have a fitted effect of over 50% in size
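Readout: single end-point luminescence (Kinase-Glo Plus, 10 min). Reaction conditions were TbPYK/substrate plus 130 uM ADP, 45 min at RT, pH 7.2 TEA buffer. No-enzyme wells served as controls, and data were normalized before concentration-response fitting.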
Active calls of the source: *; ? = inconclusive; / = no result shown; + = active, no number; [ ] = another dose, or the depositor's remark. This excerpt belongs to a sample that is enriched for hits. Unless noted, calls come from the whole dose curve; as a rule, active = well fitted curve in the direction sought with a large enough effect; inconclusive = small, poorly fitted or top-dose-only effect, or another doubt; inactive = no such curve, though single readings can be large; an effect the other way counts as inactive or inconclusive.

SMILES	CHX counter	Sm TGR block	LmPK inh	FBPA Giardia inh	Shiga toxin inh	TbPYK inhibitor
COc1ccc(NC(=O)c2ccc([N+](=O)[O-])s2)c([N+](=O)[O-])c1	25	-1%	1%	0%	46*	-2%
COc1ccccc1OCC#CCN1CCCC(C)C1 (configuration not stated)	5	/	-1%	?	17	-9%
COc1ccc(C(=O)CSc2nccn2C)cc1	29*	134%	-15%	?	67*	-7%
CC(=O)N1CCc2c(sc3c2c(=O)n(-c2ccc(C)cc2)c(=O)n3CC(=O)Nc2ccccc2)C1	/	2%	/	/	/	1%
COc1ccc(NC(=O)c2noc3c2CSc2ccccc2-3)cc1Cl	/	7%	/	/	/	5%
O=C(Nc1cccc(F)c1)Nc1ccccn1	49*	-4%	-6%	-5%	61*	-15%
O=c1c2c([nH]c3ccc(Br)cc13)CCCC2	-3	-33%	2%	0%	-3	-8%
BrCC1C[n+]2c(SCc3ccccc3)nc3sc4c(c3c2O1)CCCC4 (configuration not stated)	31*	32µM*	-2%	-19%	80*	-7%
CC(C)CC(N)c1csc(Nc2ncccn2)n1 (configuration not stated)	/	/	/	/	/	3%
O=C(Cn1ncc(Cl)c(Cl)c1=O)N1CCN(Cc2ccccc2)CC1	-4	8.9µM*	10%	1%	-20	1%
Cc1nn(CC(=O)N2CCCc3ccccc32)c(C)c1[N+](=O)[O-]	28*	9%	1%	-1%	31	3%
C/C(=N\NC(=O)CNC(=O)c1ccc(F)cc1)c1ccco1	-1	-22%	-2%	/	6	1%
COC(=O)C1=C(c2ccccc2)c2ccccc2S(=O)(=O)N1CC(=O)Nc1ccccc1Cl	/	2%	/	/	/	0%
CC(C)CC(N)c1csc(NC(=O)Nc2ccccc2C(C)(C)C)n1 (configuration not stated)	/	/	/	/	/	2%
CCOC(=O)CN1C(=O)/C(=C/c2cccc(Br)c2)Oc2ccccc21	-6	-5%	2%	-1%	-12	-16%
COc1cc(C(=O)Nc2ccc(NC(=O)c3cccc(Cl)c3)nc2)cc(OC)c1OC	4	2%	5%	7%	29	-6%
COc1ccccc1C(NC(=O)C1CCN(CCc2ccc(Br)cc2)CC1)c1ccccn1 (configuration not stated)	/	/	/	/	/	-4%
Cc1cc(C)c(NC(=O)CCCN2C(=O)COc3ccc(C)cc32)c(C)c1	/	-8%	/	/	/	-3%
O=S(=O)(c1ccc(F)cc1)c1nc(-c2ccccc2F)oc1N1CCCCC1	11	10µM*	-4%	-13%	22	-17%
Cc1cc(/C=N/n2cnnc2)c(C)n1-c1ccc(OCc2ccccc2F)cc1	26*	-18%	3%	2%	25	4%
COCCn1nnnc1C(c1ccc(O)c(OC)c1)N1CCc2ccccc2C1 (configuration not stated)	12	0.35µM*	20%	?	30	-24%
COc1ccc(-c2csc3nc(-c4cccnc4)nc(N4CCC(C(N)=O)CC4)c23)cc1OC	-2	-8%	1%	-4%	-5	-25%
O=[N+]([O-])c1ccccc1/C=N/N1CCN(c2ccccn2)CC1	37*	2%	-9%	3%	47*	-5%
Clc1ccc(-c2nnc(N3CCOCC3)o2)cc1	31*	5%	-1%	1%	90*	2%
COc1ccc(CCNC(=O)CS(=O)(=O)Cc2nc(-c3cccc(Cl)c3)oc2C)cc1OC	/	-23%	/	/	/	0%
SMILES	CHX counter	Sm TGR block	LmPK inh	FBPA Giardia inh	Shiga toxin inh	TbPYK inhibitor
COc1ccc(C2N(C(=O)c3ccccc3)CCN2C(=O)c2ccccc2)cc1	-2	-1%	3%	-9%	-7	4%
CCCCn1cc[n+](C)c1	-6	/	/	-1%	5	/
O=C(N/N=C/c1cn(-c2ccccc2)nc1-c1cc2ccccc2o1)c1cccnc1	53*	1%	-1%	4%	106*	4%
O=C(NCc1ccccn1)Nc1ccc2c(c1)OCO2	57*	-2%	0%	-9%	101*	0%
CC1CC1C(=O)OCC(=O)Nc1ccc(N=Nc2ccccc2)cc1 (configuration not stated)	55*	-2%	-2%	6%	93*	3%
Cc1ccc(N=Nc2cc(C)ccc2N)cc1	38*	0%	14µM*	-1%	50*	-22%
COc1ccccc1C1C(C(=O)c2cc3ccccc3o2)=C(O)C(=O)N1CCN1CCOCC1 (configuration not stated)	15	40µM*	11%	-6%	-6	-7%
Cc1ccc(S(=O)(=O)Nc2cc3c(cc2Cl)n(C)c(=O)c(=O)n3C)cc1	/	3%	/	/	/	-1%
COC(=O)c1cc2c(C)nn(-c3ccccc3)c2s1	14	6%	-2%	8%	10	6%
Clc1ccc(-c2nc(C3CCCCC3)no2)cc1	32*	-1%	-6%	4%	89*	-7%
CCOP(=O)(Cc1ccc(C#N)o1)OCC	1	-21%	2%	4%	-5	3%
CNc1ccccc1	/	-9%	/	/	/	-2%
CCc1ccccc1NC(=O)CSc1nc2c(c(=O)[nH]1)CN(Cc1ccccc1OC)CC2	/	-2%	/	/	/	0%
COc1ccc(NCc2nnc(SCC(=O)c3ccc(OC)cc3)n2C)cc1	34*	?	-3%	?	28	?
Cc1ccc(CNC(=S)N2CCOCC2)cc1	-6	2%	1%	4%	2	-2%
CCOC(=O)c1ccccc1NC(=O)n1ncc2cc(Cl)ccc21	/	-7%	/	/	/	-6%
Cn1cnnc1SCc1ccc(C(=O)NN)cc1	45*	30%	-9%	-4%	48	-2%
COc1ccc(N2CCN(c3ncccn3)CC2)cc1	24*	-6%	-8%	-2%	152*	5%
Cc1ccc2c(c1)CC1(CN2C)C(=O)NC(=O)N(c2ccccc2C)C1=O (configuration not stated)	-2	-34%	1%	-19%	19	-2%
CC(C)(C)CC(=O)Nc1cccc(-c2cn3cccnc3n2)c1	38*	5%	5%	1%	87*	2%
Cc1[nH]c2ccccc2c1/C=N/NC(=O)CCC(=O)Nc1ccccc1	-1	18%	7%	-10%	11	4%
COc1cc(C(=O)C(=O)c2ccc(O)c(OC)c2)ccc1O	+	1%	0%	16%	51*	-3%
CC(C)Nc1ccc(Nc2ccccc2)cc1	/	8.9µM*	/	/	/	?
O=C(Nc1ccc(CN2CCCCC2)cc1)c1cccc(Br)c1	21*	-9%	13%	-8%	42*	-3%
COc1ccccc1NC(=O)C(=O)Nc1ccccn1	76*	-19%	-14%	3%	94*	-2%
CN1CCC/C1=C/C=C1\SC(=S)NC1=O	18	-8%	-6%	?	35*	-15%

Screening data: PubChem BioAssay, National Center for Advancing Translational Sciences (NCATS)
